# Reference: the supplement of paper PMC6555819
# Experiments:
# Assay in all cases: PBM binding z-score (relative to random genomic background probes); higher = stronger binding; sequences stand for … in GC…GCGATTGACAGCGTAGAATGAAGG
# [1] = test system: FXR:RXRa (NR concentration 270 nM, RXRa partner concentration 90 nM)
# Procedure, shortened: (§1)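 Binding z-scores take random background probes as their reference. They come from custom Agilent 4×180K protein-binding microarrays incubated 1 h with ligand-free nuclear receptor dimers, with antibodies against each partner (one per run) detecting binding. Scanned fluorescence was regression-normalized.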
# [2] = test system: LXRa:RXRa (NR concentration 270 nM, RXRa partner concentration 90 nM)
# Procedure, shortened: as §1
# [3] = test system: LXRa homodimer (NR concentration 270 nM)
# Procedure, shortened: as §1
# [4] = test system: LXRb:RXRa (NR concentration 270 nM, RXRa partner concentration 90 nM)
# Procedure, shortened: as §1
# [5] = test system: LXRb homodimer (NR concentration 270 nM)
# Procedure, shortened: as §1
# [6] = test system: PPARa:RXRa (NR concentration 270 nM, RXRa partner concentration 90 nM)
# Procedure, shortened: as §1
# [7] = test system: PPARg:RXRa (NR concentration 180 nM, RXRa partner concentration 90 nM)
# Procedure, shortened: as §1
# [8] = test system: PPARg:RXRa 270nM:90nM, anti-RXR (NR concentration 270 nM, RXRa partner concentration 90 nM)
# Procedure, shortened: as §1
# [9] = test system: PPARg:RXRa 30nM:10nM, anti-RXR (NR concentration 30 nM, RXRa partner concentration 10 nM)
# Procedure, shortened: as §1
# [10] = test system: PPARg:RXRa 90nM:30nM, anti-RXR (NR concentration 90 nM, RXRa partner concentration 30 nM)
# Procedure, shortened: as §1
Sequence,PBM binding z-score [1],PBM binding z-score [2],PBM binding z-score [3],PBM binding z-score [4],PBM binding z-score [5],PBM binding z-score [6],PBM binding z-score [7],PBM binding z-score [8],PBM binding z-score [9],PBM binding z-score [10]
TGTTGTAGATCAGCAGGTTAAGAAAGCTGGCCAA,-0.297,-0.297,-0.591,-0.397,-0.822,-0.205,-0.588,0.116,-0.287,-0.0252
CAAACTAGGTCAAAGGTGAAAGTCGAGCCAACCA,6.6,5.02,0.751,4.52,0.619,7.19,13.3,10.7,12.4,13.5
TCTCGGAGGACACGAAGGCCAGAGCTTTCCAGAG,0.413,-0.099,-0.863,-0.477,-0.953,0.156,-0.048,0.609,1.81,1.36
CAAACTAGGTCAGAGAGGTCAAAGTCCGTGCGTA,6.28,6.16,6.8,5.36,1.48,6.07,8.4,7.06,4.96,7.01
GCGCCTGGGGCATCAGCAGGTTACCATAACTTAA,-0.344,-0.299,-0.446,0.294,-1.19,0.454,0.0238,-0.488,-0.952,-0.927
CGAACTAGGCCAGAACAGGACAGTGAAGGATGAT,-0.345,-0.433,-0.144,-0.816,-0.951,0.499,1.22,0.225,0.233,0.37
ATACCAAGGTGATCGTGAGGTCATTGATACTAAC,4.13,4.22,4.81,3.53,0.748,3.62,1.7,1.98,0.601,1.25
TCTTGTAGATCAACAGGAGGTTGAGAAAGATCGA,-0.0264,-0.201,-0.188,-0.211,-0.144,0.467,-0.1,1.33,2.81,2.24
TCATATAGGTAAATACTAGGTGAAAGTCCGATCT,1.19,1.08,0.534,0.889,0.276,2.16,2.46,3.26,4.4,3.92
CTCGAACGGTCGGTTGAGGTGAGTATACGGATAA,0.102,-0.565,-0.727,-0.59,-0.761,-0.3,-0.199,-0.622,-0.623,-0.601
CCTATTAGTTGACCGTAAGGGCAACCGAAGCTCG,1.88,0.908,0.863,0.769,0.64,0.834,0.00382,0.48,-0.271,-0.155
